HIF-2a block: HIF-2a reporter inhibitors, primary screen, luminescence, 786-0 RCC cells; inhibition, % at 18.8 µM; 786-0 RCC cells HIF-2a reporter, luciferase luminescence, overnight; AID 624352, 2012; 0.72% of 360,000 active;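 active = inhibition of the luminescence signal of 40% or more relative to plate controls, in a single-dose primary screen at 18.75 µM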
CF NFkB block: inhibitors of PAF-induced NF-kB signaling, primary screen, cell-based, GFP fluorescence, uHTS; KKLEB NF-kB-GFP reporter, GFP fluorescence overnight; inhibition, % at 5 µM; 0.86% of 360,000 active; AID 588850, 2011;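 active = at least 50% inhibition at 5 µM, scaled per plate between neutral and stimulator controls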;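 note: PAF is a Pseudomonas aeruginosa culture filtrate used as stimulus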
TROY signal inh: inhibitors of TROY-driven NF-kB signaling, primary screen, Q293 LMP1-TROYcd cells, NF-kB luciferase, uHTS; Q293 LMP1-TROYcd NF-kB luciferase reporter, 4 h; AID 1347056, 2019; inhibition, % at 10 µM; 0.98% of 360,000 active;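 active = compounds whose plate-normalised and pattern-corrected inhibition of the luciferase reporter signal at the single screening dose is 50% or more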
KKLEB cytotox: cytotoxicity in KKLEB CF airway cells, primary screen, cytotoxicity control for CF NF-kB inhibitor project, cell-based, uHTS, fluorescence assay plates; AID 602141, 2011; KKLEB CF airway cells viability, ATPlite luminescence, overnight; active compounds read low; cells stimulated with P. aeruginosa culture filtrate; activity change (cytotoxicity), % at 5 µM; 0.36% of 360,000 active;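 active = corrected activity change at or below -50% at 5 µM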
Peg3 prom inh: Peg3 promoter-driven luciferase inhibitors, primary screen, cell-based, HeLa, luciferase luminescence | inhibition, % at 20 µM | HeLa PEG-Prom luciferase reporter, overnight | 1.7% of 360,000 active;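 active = inhibition of at least 50% at 20 µM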
TWEAK Fn14 block: inhibitors of TWEAK-Fn14 signaling, primary screen, luciferase reporter cells, uHTS; TWEAK-stimulated Fn14 reporter cells, luciferase luminescence, 8 h; inhibition, % at 10 µM; 2% of 360,000 active; in the data active = inhibition above about 50%
Large screens that a line does not name were inactive; ! = a repeat was not active. Shown are actives, neighbours in structure and some others; about 4% of the full set was active somewhere.

Cc1cccc(C(=O)OCC(=O)c2ccc3c(c2)OCCO3)c1O	TROY signal inh 54
O=C1C(=Cc2cccc(Cl)c2)CCc2ccccc21	none
CC(C)Cc1nc2oc3c(NCCCN4CCOCC4)ncnc3c2c2c1CCC2	none
CCCCCCc1cc2cc(C(=O)Nc3ccc(OC)cc3)c(=O)oc2cc1O	CF NFkB block 52, KKLEB cytotox -57
CC(C)C(N)c1csc(NC(=O)Nc2cccc(C(F)(F)F)c2)n1 (configuration not stated)	Peg3 prom inh 97
N#Cc1c2n(c(=S)n(-c3ccc(OC(F)F)cc3)c1=O)CCCCC2	none
O=C1CCCc2cc3c(cc21)CC1(C3)Cc2cc3c(cc2C1)C(=O)CCC3	TROY signal inh 61.2
N=c1oc2cc(O)ccc2cc1C(=O)Nc1nc2ccccc2s1	TROY signal inh 50, TWEAK Fn14 block 53
COc1ccc(-n2c(-c3ccccc3)c[n+]3c2CCC3)cc1	TWEAK Fn14 block 86
Cn1c(N/N=C/c2cccs2)cc(=O)n(C)c1=O	none
CCN1CCN(C(=O)c2cnn3c(C(F)F)cc(-c4ccc(C)cc4)nc23)CC1	none
CCOc1ccc(NC(C)=O)cc1	none
CN(C)S(=O)(=O)c1cccc(-c2nnc(SCCNCCO)n2-c2ccc(F)cc2)c1	none
COc1ccc(CN2C3CCCC2CC(NC(=O)Nc2ccccc2)C3)cc1 (configuration not stated)	none
CCN1CCN(Cc2ccc(NC(=O)c3cc(NC(=O)c4cnnc5ccccc45)cc(OC)c3)cc2C(F)(F)F)CC1	Peg3 prom inh 100.2!
O=C(Nc1ccc(Cl)cc1C(=O)NCc1cccnc1)c1ccc(Cl)cc1Cl	none
O=C(/C=C/c1ccnc2ccccc12)c1cccs1	CF NFkB block 61, TROY signal inh 70, Peg3 prom inh 102, TWEAK Fn14 block 65
Cc1cc(C(=O)Nc2ccc3c(c2)OCCO3)ccc1[N+](=O)[O-]	TWEAK Fn14 block 62
Cc1cc(C)nc(OC(C(=O)O)C(OCCc2ccccc2)(c2ccc(F)cc2)c2ccc(F)cc2)n1 (configuration not stated)	none
CCOc1cc([C@@H]2C[C@H]3CN(c4ccccc4)C(=O)[C@]34CCCN24)ccc1OC	Peg3 prom inh 98
COc1ccc(N=C2SC(CC(=O)Nc3ccccc3)C(=O)N2Cc2ccccn2)cc1 (configuration not stated)	none
N=c1n(CCO)c2ccccc2n1Cc1ccc(Cl)cc1	none
C=CCN(C(=O)CSc1nc2ccsc2c(=O)n1Cc1ccccn1)c1ccccc1	none
O=C(c1ccc2c(=O)n(CCc3ccccc3)c(=O)[nH]c2c1)N1CCN(c2ccccc2)CC1	none
COc1ccc(CC(N)c2csc(NC(=O)c3cccc(OC(F)(F)F)c3)n2)cc1 (configuration not stated)	Peg3 prom inh 94.4
CN1CCc2c(sc(NC(=O)c3ccco3)c2C(N)=O)C1	none
Cc1cccc(CSc2cccc3cccnc23)c1	TWEAK Fn14 block 103
CCOC(=O)c1nnn(-c2ccc([N+](=O)[O-])cc2[N+](=O)[O-])c1C	none
CCS(=O)(=O)Nc1ccc(-c2nnc(SCC(=O)c3ccc(NC(C)=O)c(OC)c3)o2)cc1	none
O=C(Cc1ccc(Cl)cc1)c1c[nH]c(C(=O)NCc2cccnc2)c1	Peg3 prom inh 102
Cc1cccn2c1nc(=S)n2C(=O)c1ccco1	none
Cc1ccc(C(=O)COC(=O)c2cccs2)cc1	TROY signal inh 59
Nc1nnc(SCc2ccc(Cl)cc2)s1	TWEAK Fn14 block 68 (no result: TROY signal inh)
COc1cc(CNCCCN2CCOCC2)cc(Br)c1OCC(=O)N1CCCCC1	none
C=CCn1c(O)c(N=NC(=O)CNC(=O)c2ccco2)c2ccccc21	none
Cc1ccc(NC(=O)CSc2cn[nH]n2)cc1	none
Cc1ccc(S(=O)(=O)N2CCCN(C(=O)c3ccc(-n4cccn4)cc3)CC2)cc1	none
Cc1ccc(Cl)cc1N1CCN(C(=O)C2CCN(S(=O)(=O)c3c(C)nn(C)c3C)CC2)CC1	Peg3 prom inh 51
Cc1ccc(S(=O)(=O)/N=C2/C=C(C3C(=O)CC(C)(C)CC3=O)C(=O)c3ccccc32)cc1	none
CC(=O)N1CCN(Cc2nc3cc(NC(=O)c4cccc(Br)c4)ccc3n2C)CC1	none
COc1cc(C(=O)Oc2cc(N)n(S(=O)(=O)c3ccc(F)cc3)n2)cc(OC)c1OC	none
O=C(Nc1ccccc1)N1CCSCC1	TWEAK Fn14 block 73 (no result: TROY signal inh)
COC(=O)c1cccc(NC(=O)NC2CCCN2S(=O)(=O)c2ccc(Cl)cc2)c1 (configuration not stated)	none
CC(=O)c1cccc(NC(=O)c2ccc3c(=O)n4c(nc3c2)CCCCC4)c1	none
COc1ccccc1Nc1nc(NCC(C)C)nc(N)c1[N+](=O)[O-]	CF NFkB block 55.2
CC(=O)c1cc(C#N)c(SCCC(C)C)nc1C	none
COc1cc(/C=C/C(=O)O)ccc1O	none
Cc1cc(C(=O)COC(=O)CNC(=O)c2ccccc2)c(C)n1CC1CCCO1 (configuration not stated)	TWEAK Fn14 block 60
CCOc1ccc(C(=O)Nc2cc(C)ccn2)cc1	KKLEB cytotox -57, TWEAK Fn14 block 77
Cc1ccc(S(=O)(=O)NC(=O)c2cccc(Br)c2)cc1	TWEAK Fn14 block 84
COC(=O)c1c(C)oc2ccc(N(C(=O)c3ccncc3)S(=O)(=O)c3ccc(C)cc3C)cc12	TROY signal inh 66, TWEAK Fn14 block 80
CCCCN(Cc1cc2cc(OC)ccc2[nH]c1=O)S(=O)(=O)c1ccc(C)cc1	TWEAK Fn14 block 52
Nc1nc(Nc2ccccc2)sc1C(=O)c1ccccc1	CF NFkB block 87, Peg3 prom inh 91, TWEAK Fn14 block 62
COc1ccc(Cl)c(-c2cc(C(=O)Nc3ccc(C)c(NS(C)(=O)=O)c3)[nH]n2)c1	none
COc1ccc(NC(=O)C(=O)NCCN2CCN(C(=O)c3ccc(C)cc3)CC2)cc1	none
Cc1ccc(NC(=S)Nc2ccc(C(C)C)cc2)cc1S(=O)(=O)N1CCCCCC1	TWEAK Fn14 block 67.3
CCOc1cc(/C=N\NC(N)=O)cc(Br)c1OC(C)C	Peg3 prom inh 56.0
O=C(Cc1cccs1)Nc1nc2c(ccc3ccccc32)s1	TWEAK Fn14 block 50
CN(Cc1nc2ccccc2n1C)S(=O)(=O)c1ccc(F)cc1	none
